Experimental data as given in PubChem BioAssay AID1159580 (chemical genetic matrix, 2015).
“And” between values parts separate entries of the source, which are not always exact repeats. Equal entries are not always repeated. The whole screen tested about 5,500 compounds, of which about 2,000 (36%) were called active. Not shown: some 18% with an inconclusive outcome. Rule as the data show it: active = normalized growth mostly below about 0.91 (no sharp cut-off); inconclusive = no clear call, values can overlap the other calls; inactive = mostly above about 0.92. The list shows a part of the results.

Assay: chemical genetic growth profiling, strain panel (AID 1159580);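 also: tested at 20 µM; growth read once vehicle control cultures reached saturation at 30 °C; 1 = growth at the plate median or of vehicle wells; lower values mean less growth of the strain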
Details: S. cerevisiae deletion strains, growth OD

Measured: normalized growth

Oc1ccc(/C=C/c2cc(O)cc(O)c2)cc1
0.892 (active) and 0.981 (inactive): locus YHR030C, strain SLT2, stronger effect = lower value
0.406 (active) and 1.01 (inactive): locus YJL095W, strain BCK1, stronger effect = lower value
inactive: locus YAL013W, strain DEP1, stronger effect = lower value 0.972 and 1.02 | locus YAL021C, strain ccr4, stronger effect = lower value 0.995 | locus YAL026C, strain drs2, stronger effect = lower value 0.978 | locus YAL030W, strain snc1, stronger effect = lower value 0.99 | locus YAL040C, strain CLN3, stronger effect = lower value 0.987 | locus YBL061C, strain skt5, stronger effect = lower value 0.992 | locus YBR009C, strain hhf1, stronger effect = lower value 0.968 | locus YBR021W, strain FUR4, stronger effect = lower value 0.961 | locus YBR023C, strain chs3, stronger effect = lower value 0.99 | locus YBR171W, strain sec66, stronger effect = lower value 1.01 | locus YBR229C, strain ROT2, stronger effect = lower value 1.02 | locus YBR231C, strain swc5, stronger effect = lower value 0.988 | locus YBR279W, strain paf1, stronger effect = lower value 0.988 | locus YCL011C, strain gbp2, stronger effect = lower value 0.996 | locus YCL016C, strain dcc1, stronger effect = lower value 0.99 | locus YCL029C, strain bik1, stronger effect = lower value 0.929 | locus YCL061C, strain MRC1 (second series), stronger effect = lower value 0.987 | locus YCL061C, strain MRC1, stronger effect = lower value 0.99 | locus YCL069W, strain vba3, stronger effect = lower value 1.01 | locus YCR088W, strain abp1, stronger effect = lower value 1 | locus YDL005C, strain med2, stronger effect = lower value 0.999 | locus YDL035C, strain GPR1, stronger effect = lower value 0.939 | locus YDL040C, strain nat1, stronger effect = lower value 0.982 | locus YDL074C, strain BRE1, stronger effect = lower value 0.867 | locus YDL101C, strain DUN1, stronger effect = lower value 0.999 | locus YDL134C, strain PPH21, stronger effect = lower value 0.982 | locus YDL185W, strain tfp1, stronger effect = lower value 0.939 | locus YDR001C, strain nth1, stronger effect = lower value 0.999 | locus YDR069C, strain doa4, stronger effect = lower value 0.988 | locus YDR150W, strain NUM1, stronger effect = lower value 0.985 | locus YDR159W, strain sac3, stronger effect = lower value 0.954 | locus YDR162C, strain NBP2, stronger effect = lower value 0.948 | locus YDR297W, strain sur2, stronger effect = lower value 0.977 | locus YDR318W, strain mcm21, stronger effect = lower value 0.983 | locus YDR334W, strain swr1, stronger effect = lower value 0.997 | locus YDR335W, strain msn5, stronger effect = lower value 1.01 | locus YDR363W, strain ESC2, stronger effect = lower value 1.01 | locus YDR388W, stronger effect = lower value 0.962 | locus YDR392W, strain spt3, stronger effect = lower value 0.842 | locus YEL003W, strain gim4, stronger effect = lower value 0.992 | locus YEL037C, strain rad23, stronger effect = lower value 1.01 | locus YEL061C, strain CIN8 (second series), stronger effect = lower value 1.01 | locus YEL061C, strain CIN8, stronger effect = lower value 0.986 | locus YER002W, strain NOP16, stronger effect = lower value 0.98 | locus YER015W, strain faa2, stronger effect = lower value 0.986 | locus YER016W, strain bim1, stronger effect = lower value 0.994 | locus YER110C, stronger effect = lower value 0.98 | locus YER111C, strain swi4, stronger effect = lower value 1.01 | locus YER155C, strain BEM2 (second series), stronger effect = lower value 0.986 | locus YER155C, strain BEM2, stronger effect = lower value 1.02 | locus YER167W, strain BCK2, stronger effect = lower value 1.01 | locus YFR010W, strain ubp6, stronger effect = lower value 0.984 | locus YGL167C, strain pmr1, stronger effect = lower value 0.978 | locus YGL173C, strain kem1, stronger effect = lower value 0.994 | locus YGL227W, strain vid30, stronger effect = lower value 0.991 | locus YGL240W, strain doc1, stronger effect = lower value 1 | locus YGL248W, strain PDE1, stronger effect = lower value 0.965 | locus YGL253W, strain hxk2, stronger effect = lower value 0.968 | locus YGR078C, strain PAC10, stronger effect = lower value 0.959 | locus YGR135W, strain pre9, stronger effect = lower value 0.936 | locus YGR252W, strain gcn5, stronger effect = lower value 0.853 | locus YHR013C, strain ard1, stronger effect = lower value 1.04 | locus YHR027C, strain rpn1, stronger effect = lower value 0.989 | locus YHR079C, strain IRE1 (second series), stronger effect = lower value 0.981 | locus YHR079C, strain IRE1, stronger effect = lower value 0.978 | locus YHR094C, strain hxt1, stronger effect = lower value 0.981 | locus YHR129C, strain ARP1, stronger effect = lower value 0.972 | locus YHR142W, strain chs7, stronger effect = lower value 0.987 | locus YHR200W, strain rpn10, stronger effect = lower value 0.93 | locus YIL066C, strain RNR3, stronger effect = lower value 0.987 | locus YIL073C, strain SPO22, stronger effect = lower value 0.896 | locus YIL125W, strain kgd1, stronger effect = lower value 0.952 | locus YIR030C, strain dcg1, stronger effect = lower value 0.964 | locus YJL092W, strain hpr5, stronger effect = lower value 0.995 | locus YJL095W, strain BCK1 (second series), stronger effect = lower value 0.987 | locus YJL115W, strain asf1, stronger effect = lower value 1 | locus YJL129C, strain trk1, stronger effect = lower value 0.903 | locus YJL134W, strain LCB3, stronger effect = lower value 1.01 | locus YJL154C, strain vps35, stronger effect = lower value 1 | locus YJL164C, strain tpk1, stronger effect = lower value 1.01 | locus YJL166W, strain qcr8, stronger effect = lower value 0.998 | locus YJL168C, strain set2, stronger effect = lower value 0.973 | locus YJL187C, strain SWE1 (second series), stronger effect = lower value 0.934 | locus YJL187C, strain SWE1, stronger effect = lower value 0.986
active: locus YDL192W, strain arf1, stronger effect = lower value 0.865 | locus YDR101C, strain arx1, stronger effect = lower value 0.873 | locus YDR137W, strain rgp1, stronger effect = lower value 0.681 | locus YDR195W, strain ref2 1.18 [resistant] | locus YDR502C, strain sam2, stronger effect = lower value 0.895 | locus YGL078C, strain dbp3, stronger effect = lower value 0.895 | locus YGL086W, strain mad1, stronger effect = lower value 0.897
